These results are taken from PubChem BioAssay (NCATS).

Molecules are shown by their SMILES. Records with an inconclusive call do not appear. Calls of active or inactive are those of the source. Calls come from the whole dose curve; as a rule, active = well fitted curve in the direction sought with a large enough effect; inconclusive = small, poorly fitted or top-dose-only effect, or another doubt; inactive = no such curve, though single readings can be large; an effect the other way counts as inactive or inconclusive.

A short description of assay [1]: Quantitative High-Throughput drug screen in 47 multiple myeloma cell lines against the NCATS MIPE library collection: FR4_PLB cell viability assay (AID 1918924; note: nearly all actives have a fitted effect of over 35% in size). In short, it runs like this: (§1)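 We plated 500 myeloma cells per well, pinned in MIPE 4.0 compounds, and incubated for 48 hours at 37C. ATP was then quantified with CellTiter-Glo, with DMSO and media-only wells defining 100% and 0%.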

The nature of assay [2]: Quantitative High-Throughput drug screen in 47 multiple myeloma cell lines against the NCATS MIPE library collection: Delta47_JCRB cell viability assay (AID 1918925; note: nearly all actives have a fitted effect of over 45% in size). The method, boiled down: (§2)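 qHTS of the MIPE 4.0 collection: 500 myeloma cells/well, 48 h drug exposure at 37C in 5% CO2, then CellTiter-Glo for 5 min at room temperature before luminescence reading.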
A short description of assay [3]: Quantitative High-Throughput drug screen in 47 multiple myeloma cell lines against the NCATS MIPE library collection: EJM_DSMZ cell viability assay (AID 1918926; note: nearly all actives have a fitted effect of over 30% in size). The method, boiled down: as §2
The nature of assay [4]: Quantitative High-Throughput drug screen in 47 multiple myeloma cell lines against the NCATS MIPE library collection: ARP1_JJKsccF8 cell viability assay (AID 1918928; note: nearly all actives have a fitted effect of over 40% in size). The method, boiled down: (§3)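 Viability screen: myeloma cells (500/well) incubated 48 h at 37 °C, humidified 5% CO2, with pinned library compounds; CellTiter-Glo added, luminescence read; DMSO wells set 100%, medium-only wells 0%.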

The nature of assay [5]: Quantitative High-Throughput drug screen in 47 multiple myeloma cell lines against the NCATS MIPE library collection: Karpas620_DSMZ cell viability assay (AID 1918959). Note: nearly all actives have a fitted effect of over 30% in size. In short, it runs like this:
as §1

The nature of assay [6]: Quantitative High-Throughput drug screen in 47 multiple myeloma cell lines against the NCATS MIPE library collection: KMS27_JCRB cell viability assay (AID 1918970). Note: nearly all actives have a fitted effect of over 30% in size. In short, it runs like this: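 ATP-based viability (CellTiter-Glo luminescence) is measured in cells treated 48 h with approved and investigational drugs at 37 °C. Controls are DMSO-only wells for full viability and media-only wells for none.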

Assay [7] is described as follows: Quantitative High-Throughput drug screen in 47 multiple myeloma cell lines against the NCATS MIPE library collection: Karpas25_ECACC cell viability assay (AID 1918968; note: nearly all actives have a fitted effect of over 35% in size). The method, boiled down: as §2
Assay [8] is described as follows: Quantitative High-Throughput drug screen in 47 multiple myeloma cell lines against the NCATS MIPE library collection: AMO1_DSMZ cell viability assay (AID 1918927; note: nearly all actives have a fitted effect of over 30% in size). The method, boiled down:
as §2

Assay [9] is described as follows: Quantitative High-Throughput drug screen in 47 multiple myeloma cell lines against the NCATS MIPE library collection: KMM1_JCRB cell viability assay (AID 1918960). Note: nearly all actives have a fitted effect of over 30% in size. In short, it runs like this:
as §3

Assay [10] is described as follows: Quantitative High-Throughput drug screen in 47 multiple myeloma cell lines against the NCATS MIPE library collection: KHM11_PLB cell viability assay (AID 1918962). Note: nearly all actives have a fitted effect of over 35% in size. The method, boiled down: as §1
Assay [11] is described as follows: Quantitative High-Throughput drug screen in 47 multiple myeloma cell lines against the NCATS MIPE library collection: JIM3_ECACC cell viability assay (AID 1918963; note: nearly all actives have a fitted effect of over 35% in size). In short, it runs like this:
as §1

Assay [12] can be described thus: Quantitative High-Throughput drug screen in 47 multiple myeloma cell lines against the NCATS MIPE library collection: JJN3_DSMZ cell viability assay (AID 1918966; note: nearly all actives have a fitted effect of over 50% in size). In short, it runs like this: as §2
A short description of assay [13]: Quantitative High-Throughput drug screen in 47 multiple myeloma cell lines against the NCATS MIPE library collection: ARD_JJKsccE7 cell viability assay (AID 1918929). The method, boiled down:
as §2

Assay [14] in a line: Quantitative High-Throughput drug screen in 47 multiple myeloma cell lines against the NCATS MIPE library collection: JIM1_ECACC cell viability assay (AID 1918964). In short, it runs like this:
as §2

Assay [15] can be described thus: Quantitative High-Throughput drug screen in 47 multiple myeloma cell lines against the NCATS MIPE library collection: H1112_PLB cell viability assay (AID 1918967; note: nearly all actives have a fitted effect of over 30% in size). In short, it runs like this: as §2
The nature of assay [16]: Quantitative High-Throughput drug screen in 47 multiple myeloma cell lines against the NCATS MIPE library collection: INA6_PLB cell viability assay (AID 1918965; note: nearly all actives have a fitted effect of over 55% in size). The method, boiled down: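 Viability readout: CellTiter-Glo luminescence following 5 min room-temperature incubation with reagent. Prior exposure: 48 h, 37C, humidified 5% CO2, 500 cells per well.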
Potency is the fitted concentration of half-maximal effect.

In the case of `N[C@@]1(C(=O)O)CS(=O)(=O)[C@H]2[C@H](C(=O)O)[C@H]21`, the Potency entry in assay [1], in assay [3], in [4] and in assay [5] was “inactive” in each case. Moreover, the Potency in assay [2] was 9.35 µM (active).
For the compound `CC=CC[C@@H](C)C(=O)[C@H]1C(=O)N[C@@H](C(C)C)C(=O)N(C)CC(=O)N(C)[C@@H](CC(C)C)C(=O)N[C@@H](C(C)C)C(=O)N(C)[C@@H](CC(C)C)C(=O)N[C@@H](C)C(=O)N[C@H](C)C(=O)N(C)[C@@H](CC(C)C)C(=O)N(C)[C@@H](CC(C)C)C(=O)N(C)[C@@H](C(C)C)C(=O)N1C`, the Potency was 23.5 µM (active) in assay [1], 23.5 µM (active) in assay [2], 18.7 µM (active) in assay [4] and 4.69 µM (active) in assay [6]. The Potency entry in [3] is “inactive”.
Take `O=c1cc(-c2ccc(O)cc2)oc2cc(O)cc(O)c12`: the Potency is 23.5 µM (active) in assay [1]; 10.5 µM (active) in assay [2]; 4.18 µM (active) in assay [3]; 20.9 µM (active) in assay [4]; 10.5 µM (active) in [7].
As for `CCC(=O)O[C@]1(C(=O)CO)CC[C@H]2[C@@H]3CCC4=CC(=O)CC[C@]4(C)[C@@H]3CC[C@@]21C`, the Potency entry in [1], in [2], in assay [3], in assay [8], in [5] and in [9] was “inactive” throughout. Also, the Potency entry in assay [10], in [11], in assay [12] and in assay [6] was “inactive” throughout.
Consider `O=C1c2c(O)cc(O)cc2O[C@H](c2cc(O)c(O)c(O)c2)[C@H]1O`, for which the Potency in assay [1] was 26.4 µM (active); in assay [3], 1.66 µM (active); in assay [4] it was 11.8 µM (active); in assay [14], 5.9 µM (active); in assay [12], 16.6 µM (active). The Potency result in assay [2], in [13], in [9], in [10], in assay [11] and in assay [15] was “inactive” in each case. Moreover, the Potency result in assay [6] was “inactive”.
Turning to `Cc1nnc(C(C)C)n1C1C[C@H]2CC[C@@H](C1)N2CC[C@H](NC(=O)C1CCC(F)(F)CC1)c1ccccc1` (stereo partly specified), the Potency entry in assay [1], in [8], in assay [4] and in [11] was “inactive” each time. For the same compound, the Potency was 16.6 µM (active) in assay [2], 14.8 µM (active) in [15] and 18.7 µM (active) in [7].
Turning to `Oc1ccc(C2CCN(c3ccnc4ccccc34)CC2)cc1O`, the Potency was 14.8 µM (active) in assay [1]; 9.35 µM (active) in assay [2]; 18.7 µM (active) in assay [8]; 23.5 µM (active) in [4]; 11.8 µM (active) in assay [11]; 7.43 µM (active) in assay [7]. Also, in [6], the Potency was 18.7 µM (active).
`O=C(NCc1ccncc1)C12C[C@H]3C[C@@H](C1)CC(c1ccc(Cl)cc1)(C3)C2`: the Potency in assay [1] is 14.8 µM (active); in assay [2] it was 16.6 µM (active); in assay [8] it was 9.35 µM (active); in assay [13] it was 18.7 µM (active); in assay [5] it was 9.35 µM (active); in [9], 23.5 µM (active). For the same compound, the Potency in [14] is 13.2 µM (active); in assay [16], 20.9 µM (active); in assay [15], 13.2 µM (active); in [7], 20.9 µM (active); in [6], 8.33 µM (active). Moreover, the Potency entry in assay [10] was “inactive”.
With `C[C@]12CC[C@@H]3c4ccc(O)cc4CC[C@H]3[C@H]1C[C@@H](O)[C@H]2O`, the Potency entry in assay [1], in assay [13], in [11], in assay [15] and in assay [7] was “inactive” throughout. Besides, the Potency is 2.64 µM (active) in [2], 18.7 µM (active) in assay [8] and 9.35 µM (active) in assay [4].
`O=C(N[C@@H](c1ccccc1)[C@@H]1CCCCN1)c1cccc(C(F)(F)F)c1Cl`: the Potency result in assay [1], in [5], in assay [9], in assay [11], in assay [14] and in assay [16] was “inactive” throughout. Moreover, the Potency entry in assay [12] and in assay [7] was “inactive” throughout. Moreover, the Potency was 14.8 µM (active) in assay [2], 18.7 µM (active) in assay [3] and 14.8 µM (active) in [15].
In the case of `Cc1[nH]c(C=C2C(=O)Nc3ccc(S(=O)(=O)Cc4c(Cl)cccc4Cl)cc32)c(C)c1C(=O)N1CCC[C@H]1CN1CCCC1`, the Potency was 23.5 µM (active) in assay [1]; 5.9 µM (active) in [2]; 26.4 µM (active) in [8]; 23.5 µM (active) in assay [4]; 9.35 µM (active) in assay [13]; 18.7 µM (active) in assay [9]. The Potency in assay [10] is 8.33 µM (active); in assay [11] it was 18.7 µM (active); in assay [14] it was 7.43 µM (active); in assay [16] it was 3.32 µM (active); in [15] it was 14.8 µM (active); in assay [7] it was 2.96 µM (active). Moreover, the Potency in assay [6] is 2.64 µM (active).
As to `CN1[C@@H]2CCC[C@@H]1CC(NC(=O)c1nn(C)c3ccccc13)C2` (stereo partly specified), the Potency result in assay [1], in [2], in assay [3], in assay [8], in [5] and in assay [9] was “inactive” each time. Further, the Potency entry in assay [11], in [16], in assay [15], in [7] and in assay [6] was “inactive” in each case.
For `C[C@@H]1CCN(C(=O)CC#N)C[C@H]1N(C)c1ncnc2[nH]ccc12`, the Potency result in assay [1], in assay [2], in [3], in [4], in [5] and in [9] was “inactive” throughout. In addition, the Potency entry in assay [15] and in [7] was “inactive” each time.
For `CCCCCCCCCCCC1=C(O)C(=O)C=C(O)C1=O`, the Potency was 20.9 µM (active) in assay [1]; 3.32 µM (active) in assay [2]; 3.32 µM (active) in assay [8]; 11.8 µM (active) in [4]; 1.66 µM (active) in assay [13]; 0.264 µM (active) in assay [5]. Also, the Potency is 2.96 µM (active) in assay [9]; 4.69 µM (active) in assay [11]; 0.59 µM (active) in assay [14]; 2.64 µM (active) in [16]; 2.96 µM (active) in assay [7]; 0.187 µM (active) in assay [6].
Take `CCNc1cc(NC2CCC(O)CC2)nc(Nc2ccc3c(ccn3Cc3ccccc3)c2)n1` (stereo unspecified): the Potency is 26.4 µM (active) in assay [1]; 18.7 µM (active) in assay [2]; 18.7 µM (active) in [3]; 20.9 µM (active) in assay [11]; 16.6 µM (active) in [16]; 18.7 µM (active) in assay [15]. Also, the Potency in [7] was 18.7 µM (active); in assay [6] it was 16.6 µM (active).
In the case of `CC1(C)CCC[C@@]2(C)[C@@H]1CC[C@@]1(C)OC(=O)C[C@H]21`, in assay [1], the Potency was 14.8 µM (active). Further, the Potency entry in assay [2], in [3], in assay [4], in assay [5], in [9] and in assay [10] was “inactive” each time. The Potency result in assay [11], in [14], in assay [16], in [12], in assay [15] and in assay [7] was “inactive” throughout.
For the compound `C[C@]12CCC3c4ccc(O)cc4CCC3C1CCC2=O` (stereo partly specified), the Potency in assay [1] was 1.87 µM (active); in [8], 0.833 µM (active). For the same compound, the Potency entry in assay [2], in assay [3], in assay [13], in assay [9], in assay [11] and in assay [15] was “inactive” in each case. In [6], the Potency result was “inactive”.
